Compound activity as filed in PubChem.
E coli growth-1: E. coli V3065 growth inhibition, primary screen, counter-screen for AddAB inhibitor project, absorbance, OD600. 18 h. inhibition, % at 11.9 µM. 330,000 tested, 0.27% active. AID 449728, 2010;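 active = inhibition above the campaign's mean inhibition across all tested compounds plus 3 SD, cut at about 9.9% in these data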;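 also: uninfected addAB+ strain grown without phage in ampicillin broth; 0% = DMSO wells and 100% = ciprofloxacin 0.95 µg/ml wells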
E coli growth-2: E. coli growth inhibition, primary screen, OD600. OD600 absorbance (test concentration not listed). Escherichia coli growth, 23 h; hits give low values. AID 1053175, 2014. 330,000 tested, 0.21% active;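 active = OD600 absorbance below the run mean of sample wells minus 3.6 SD, in any replicate, cut at about 0.56 in these data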
Tat transport: E. coli Tat export inhibitors, primary screen, MC4100, TorA-mCherry reporter, fluorescence, single point | inhibition, % at 10 µM | 340,000 tested, 0.036% active | AID 488895, 2010;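 active = mean replicate inhibition at least 50% and at least half of replicates individually reaching 50%; inconclusive = only one of the two criteria met; inactive = neither criterion met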;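 also: exported cargo escapes ClpAP degradation while cytoplasmic cargo is degraded and loses fluorescence; 0% = median of neutral control wells and 100% = median of NaSCN control wells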
AddAB inh: growth inhibition of E. coli expressing H. pylori AddAB, primary screen, AddAB inhibitor project, absorbance | inhibition, % at 11.9 µM | 330,000 tested, 0.29% active; in the data active = inhibition above about 12%;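 also: 0% = vehicle wells of infected cells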
phage Ecoli inh: growth loss of phage-infected E. coli, primary screen, RecBCD inhibitor project, absorbance, with phage, HTS; inhibition, % at 11.9 µM; AID 651602, 2012; 360,000 tested, 0.26% active; in the data active = inhibition above about 11%
RecBCD conf: growth loss of phage-infected RecBCD+ E. coli, confirmation, RecBCD inhibitor project, absorbance, E. coli V66, T4 gene 2 phage; AID 651982, 2013; 890 tested, 45% active; E. coli V66 + T4 2- phage, growth OD; inhibition, % at 11.9 µM; shares compounds with phage Ecoli inh;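 active = mean inhibition over triplicates exceeding the hit threshold derived in the original primary screen, cut at about 11% in these data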
Ecoli viability: E. coli viability inhibition, counter-screen for RecBCD inhibitor project, absorbance, high throughput | shares compounds with phage Ecoli inh | absorbance (OD) growth | inhibition, % at 11.9 µM | 890 tested, 29% active | AID 651983, 2013; in the data active = inhibition above about 20%;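 also: E. coli strain V66 grown with compound alone and no phage infection; 0% = bacteria with DMSO vehicle only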
AddAB counter: growth loss of phage-infected AddAB-carrying E. coli, confirmation, counter-screen for RecBCD inhibitor project, absorbance, E. coli V3065, T4 phage; shares compounds with phage Ecoli inh; AID 651984, 2013; E. coli expressing H. pylori AddAB + T4 phage, OD growth; gene 2 mutant T4, recBCD-deleted host; inhibition, % at 11.9 µM; 890 tested, 45% active;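 active = mean inhibition above the solvent-only control wells' mean plus 3 SD, cut at about 22% in these data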;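 also: higher means less bacterial growth from phage killing when AddAB is blocked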
* marks the source's active call; other numbers are inactive results; ? = inconclusive; / = not tested or not shown; ! = repeats disagree. A selection: hits, their analogues and other compounds. The true share with any hit is near 0.51%.

SMILES	E coli growth-1	E coli growth-2	Tat transport	AddAB inh	phage Ecoli inh	RecBCD conf	Ecoli viability	AddAB counter
COc1ccc(-c2nn(-c3ccccc3)cc2C=NNc2ccccn2)cc1OC	/	0.678	/	/	/	/	/	/
O=c1[nH]nc(-c2ccc([N+](=O)[O-])o2)c(=O)[nH]1	/	0.523*	40.4	/	22.3*	15.9*	17.1	91.2*
CO[C@H]1C=CO[C@@]2(C)Oc3c(C)c(O)c4c(O)c(c(C=NN5CCN(C)CC5)c(O)c4c3C2=O)NC(=O)C(C)=CC=C[C@H](C)[C@H](O)[C@@H](C)[C@@H](O)[C@@H](C)[C@H](OC(C)=O)[C@@H]1C	41.6*	/	75.0*	48.7*	76.4*	78.2*	90.1*	92.8*
CCSc1nsc(NC(=O)Nc2ccccc2F)n1	4.0	0.587	-2.1	-1.7	5.8	/	/	/
O=C(Nc1nnc(-c2ccccn2)o1)c1cccc(Cl)c1	-7.0	0.574	-6.2	0.4	-6.4	/	/	/
CCC(=O)Nc1ccc(CCC(=O)N2CCCC2)cc1	0.3	0.659	2.6	2.5	23.6*	-2.1	-2.6	-0.1
O=C(Nc1cc([N+](=O)[O-])c2[nH]c(=O)c3ccccc3c2c1)C(F)(F)F	/	/	5.8	/	13.7*	11.9*	15.4	95.7*
CCCCC1CCCO[C@@](C(=O)NCc2cc(C)n(C)n2)(C(F)(F)F)C1 (some centres undefined)	/	0.649	/	/	/	/	/	/
O=C1c2ccccc2C2=Nc3ccccc3SC(c3cccc(F)c3)C12 (centres undefined)	12.3*	0.589	-32.8	8.3	15.6*	12.5*	9.5	26.2*
C=CCn1cc(C(=O)N2CCN(C)CC2)c(=O)c2cc(S(=O)(=O)N3CCCC3)ccc21	-0.7	0.762	-2.3	3.3	21.6*	-2.3	-2.0	-2.4
Cc1ccc(C)c(NS(=O)(=O)c2c(C)nc3sccn3c2=O)c1	0.3	0.697	-9.7	-2.0	98.6*	-1.9	-2.0	-2.4
COc1ccc(OC)c(C=NNC(=O)CNC(=O)c2ccc(S(=O)(=O)N3CCOCC3)cc2)c1	/	0.678	/	/	/	/	/	/
Cc1c(Cc2ccc3c(c2)OCO3)sc(NC(=O)C(C)(C)C)c1C#N	-0.6	0.791	-2.2	0.2	100.1*	-1.5	-1.5	-1.2
CC(=O)N1N=C(c2cccc(O)c2)CC1c1cccs1 (centres undefined)	/	0.659	2.2	/	11.2*	-6.4	-7.0	-0.7
Nc1ncnc2c1ncn2C1O[C@H](CO)[C@@H](O)[C@@H]1O (some centres undefined)	-2.3	/	-5.1	-1.1	0.8	/	/	/
CCc1ccc(/C=C/C(=O)c2cc(Br)ccc(=O)c2O)cc1	2.9	0.692	-4.9	3.0	13.8*	9.8	11.9	-0.5
COc1ccc(CCNC(=O)CC(NC(=O)c2ccccc2Cl)c2ccccc2)cc1 (centres undefined)	-1.2	0.709	-0.4	0.3	1.8	/	/	/
c1ccc(CSc2ccc(-c3ccccn3)nn2)cc1	7.5	0.675	-4.7	6.4	11.5*	5.5	6.5	12.5
CCOc1ccc(S(=O)(=O)NN=C2CC(c3ccccc3)Oc3ccccc32)cc1 (centres undefined)	/	0.698	/	/	/	/	/	/
CCC(=NNC(=O)CSCc1ccccc1Cl)c1ccc2c(c1)OCCO2	/	0.696	/	/	/	/	/	/
Cc1cccc(NC(=S)NNC(=O)c2ccc(O)cc2O)c1C	2.8	0.711	-0.5	2.8	4.8	/	/	/
CO[C@@]1(NC(=O)Cc2cccs2)C(=O)N2C(C(=O)O)=C(COC(N)=O)CS[C@@H]21	-2.1	/	-16.3	-1.3	27.2*	94.4*	104.3*	100.9*
CCn1c2c(c(=N)c3c1CCC3)CCCC2	1.7	0.674	/	-2.3	1.6	/	/	/
O=C(O)c1nn(CCSc2ccccc2F)c(=O)c2ccccc12	0.1	0.701	-4.0	-1.1	36.7*	-5.3	-5.5	-0.2
Cc1c(OC(C)C(=O)N[C@H](C(=O)O)c2ccccc2)ccc2c3c(c(=O)oc12)CCCC3 (some centres undefined)	-1.2	0.738	-0.7	3.4	1.9	/	/	/
SMILES	E coli growth-1	E coli growth-2	Tat transport	AddAB inh	phage Ecoli inh	RecBCD conf	Ecoli viability	AddAB counter
Cc1cccc(/C=C/C(=O)c2cc(Br)ccc(=O)c2O)c1	5.9	0.669	-0.8	7.9	17.0*	5.6	6.6	5.3
Cn1cccc1-c1cc(C(=O)NN=Cc2ccccc2Cl)[nH]n1	/	0.67	/	/	/	/	/	/
CC(=O)NC(c1ccco1)c1ccc2cccnc2c1O (centres undefined)	-1.3	/	6.9	4.2	/	/	/	/
CCCCCCn1cc(C(=O)O)c(=O)c2cc(F)c(N3CCN(C(=O)OCC)CC3)cc21	4.2	0.676	-3.3	2.3	1.5	/	/	/
Nc1ccc(Cn2ccc3c4c(N)nc(N)nc4ccc32)cc1	/	/	16.8	/	99.8*	103.2*	104.5*	104.9*
Nc1nonc1-n1nnc(C(=O)N/N=C/c2cc(Br)ccc2O)c1CNc1ccccc1	-0.3	/	-3.7	5.4	12.2*	7.7	9.6	10.8
Fc1ccc(CN2CCCN(Cc3nc(-c4ccc5c(c4)OCO5)no3)CC2)cc1	-0.1	0.656	-1.6	2.6	4.3	/	/	/
CCCCCC[N+](C)(C)CCSSCC[N+](C)(C)CCCCCC	0.0	0.646	0.1	0.1	0.8	/	/	/
CCC(NC(=O)Nc1nnc(C(F)(F)F)s1)(C(F)(F)F)C(F)(F)F	9.3	0.607	-20.7	5.1	12.4*	9.9	10.4	9.3
Cc1nc(N/N=C/c2ccccn2)sc1C	17.9*	/	/	20.1*	16.3*	1.2	2.6	15.7
CCn1cc(C(=O)N[C@H](C(=O)NCCCOC)C(C)C)c(=O)c2cc3c(cc21)OCO3	-3.1	0.661	-3.9	2.2	0.2	/	/	/
CC(=NO)C(C)/[N+]([O-])=C/c1nc(C)c(C)n1O (centres undefined)	/	0.765	/	/	/	/	/	/
O=C(Nc1ccccn1)C(c1ccccc1)c1ccccc1	/	/	/	/	11.9*	-5.1	-4.6	-2.8
O=C(Nc1ccccc1)Nc1cccc(C(F)(F)F)c1	7.0	0.619	1.3	9.3	11.3*	6.1	6.3	6.5
O=C(c1ccc(-c2ccccc2)c(F)c1)C1CCCN(CCCn2cccn2)C1 (centres undefined)	1.0	0.696	-3.6	3.4	99.5*	1.1	1.9	0.7
Cc1ccc(NC(=O)CCC(=O)N/N=C/c2ccc([N+](=O)[O-])o2)cc1C	7.0	/	1.3	6.7	4.0	/	/	/
FC(F)(F)c1cccc(NC(=S)NCc2ccccc2)c1	6.5	0.558	0.1	9.2	11.5*	5.0	6.8	7.4
O=C(CN1CCOCC1)NN=Cc1ccc([N+](=O)[O-])o1	/	/	/	/	17.4*	10.4	9.5	53.8*
N#C/C(=C\c1ccc(Sc2ccccc2)o1)c1nc2ccccc2[nH]1	0.6	0.692	6.6	1.1	1.7	/	/	/
CON=CCC(=O)Nc1ccc(Oc2ccccc2)cc1	/	0.707	/	/	/	/	/	/
CC(=O)NC1=NC(=O)C(=Cc2cc(C)n(-c3cccc(C(=O)O)c3)c2C)S1	/	0.7	/	/	/	/	/	/
